Measured values: PubChem BioAssay (Tox21)
Results filed as inconclusive are left out. Values without a mark were called inactive. The call rests on the fitted dose curve; in most records, active means well fitted inhibition curve with a large enough effect in the repeat runs; inconclusive means weak or mixed curves, or effect the other way; inactive means no such curve, though single readings can be large or run the other way.

biological target: Nuclear receptor ROR-gamma (Homo sapiens) (UniProt P51449); assay: qHTS assay to identify small molecule antagonists of the retinoid-related orphan receptor gamma (ROR-gamma) signaling pathway (AID 1159521; further: top concentration of the series differs between compounds; nearly all actives have a fitted effect of over 50% in size); settings: Tet-on RORgamma CHO cells, RORE-luciferase, 16 h; series mostly up to 92.4 µM; activity change, negative = inhibition: at the top concentration
From the text: U.S. Tox21 Program National Center for Advancing Translational Sciences [NCATS] NIH Chemical Genomics Center [NCGC] U.S. Environmental Protection Agency [EPA] National Institutes of Environmental Health Sciences [NIEHS] National Toxicology Program [NTP] U.S. Food and Drug Administration [FDA] Tox21 Assay Overview: Nuclear steroid hormone receptors are involved in many biological processes including inflammatory responses, cell proliferation, and apoptosis. Environmental factors or compounds disrupting these nuclear receptor pathways and gene expression may promote susceptibility to immunotoxicants and autoimmune diseases. One important group of these expression factors are the retinoid-related orphan receptors. To assess compounds that may interfere with the retinoid-related orphan receptor gamma (ROR-gamma) transcription factor, a cell-based luciferase assay was used. The CHO cell-based assay utilizes a TET-inducible ROR expression factor and ROR response element-LUC reporter gene. Reporter gene activity was induced using Doxycycline Hyclate and measured after 16 hr incubation. Tet-on ROR gamma CHO cells were used to screen against the Tox21 10K compound library for ROR gamma antagonists by quantification of decreased reporter gene activity in terms of decreased luminescence.
Tox21 Assay Protocol Summary: Tet-on ROR gamma CHO cells were dispensed at 1,000 cells in 4 uL of culture medium per well into white wall/solid bottom 1536-well plates using a Multidrop Combi (Thermo Scientific, Waltham, MA) dispenser. Following incubation at 37 C and 5% CO2 for 4 hr, 23 nL of compounds dissolved in DMSO, positive controls or DMSO only were transferred by a Pintool station (Kalypsys, San Diego, CA) and after 2 hr incubation at 37 C, one ul of 1 uM (final concentration) of Doxycycline Hyclate was added to all the wells by using a Flying Reagent Dispenser (FRD) (Aurora Discovery, San Diego, CA). After 16 hr incubation at 37 C and 5% CO2, 5 uL of ONE-Glo reagent (Promega Corporation, Madison, WI) was added to each assay plate using FRD. After 30 min incubation at room temperature, luminescence was quantified on a ViewLux plate reader (Perkin Elmer, Waltham, MA).
On the % scale 0 is the no-effect control and ±100 the full control effect.

Compound	activity change, negative = inhibition
O=C(O)c1cc(Br)c(O)c(Br)c1	9.14%
O=C(OCC1(COC(=O)c2cccnc2)CCCC(COC(=O)c2cccnc2)(COC(=O)c2cccnc2)C1O)c1cccnc1	6.07% [at 42.5 µM]
O=C(O)C(=O)Cc1ccccc1	-23.7%
Cc1cccc2nccnc12	2.51%
O=C(CCN1CCN(CCO)CC1)N1c2ccccc2Sc2ccc(C(F)(F)F)cc21	-13% [at 42.5 µM]
CCCOC(OCCC)OCCC	7.86%
Cc1cc2cc3c(C)cc(=O)oc3c(C)c2o1	55.1% [at 42.5 µM]
O=C(NCCN1CCOCC1)c1ccc(Cl)cc1	42.4% [at 42.5 µM]
C=C(C)C(=O)OCCN(CC)CC	18.6%
COc1cc(N)ccc1C	8.53%
O=C(CCNNC(=O)c1ccncc1)NCc1ccccc1	17.1% [at 42.5 µM]
CC(CO)c1ccccc1 (stereo not given)	1.98%
N#Cc1ccc(C(=O)O)cc1	-4.53%
Cc1ccccc1OCC(O)CO (stereo not given)	35.6% [at 42.5 µM]
Cc1c(I)c(=O)n(-c2ccccc2)n1C	7.49% [at 42.5 µM]
COCCc1ccc(OCC2CO2)cc1 (stereo not given)	65.2% [at 42.5 µM]
COC(=O)[C@@H]1[C@H]2C[C@H]3c4[nH]c5ccccc5c4CCN3C[C@@H]2CC[C@@H]1O	-3.49% [at 42.5 µM]
COc1cc2c(cc1OC)[C@@H]1CC(=O)[C@@H](CC(C)C)CN1CC2	10.8% [at 42.5 µM]
CCCCNC1CC(C)(C)NC(C)(C)C1	-18.5%
CCNC(=O)C1CC(C)CCC1C(C)C (stereo not given)	2.55%

Compound	activity change, negative = inhibition
CC(CN)CC(C)(C)CCN (stereo not given)	2.42% [at 240 µM]
Cc1ccc2ccc(Cl)cc2n1	-6.35% [at 42.5 µM]
CCCCCCCCC(=O)Cl	-19.2%
CC(C)OC(=O)CCCCC(=O)OC(C)C	30.8%
CC(=O)N[C@@H](CCC(=O)O)C(=O)O	10.1% [at 42.5 µM]
COc1nccnc1NS(=O)(=O)c1ccc(N)cc1	6.53% [at 42.5 µM]
Brc1ccc(-c2ccccc2)cc1	-9.63%
CCN(CC)CC(=O)Nc1c(C)cccc1C	7.61% [at 42.5 µM]
CCOCCOCCOCC	26.3%
CC(=O)CCCCn1c(=O)c2c(ncn2C)n(C)c1=O	-8.16% [at 42.5 µM]
N[C@@H](CCC(=O)Nc1ccc([N+](=O)[O-])cc1)C(=O)O	7.85%
COc1ccc2nc(SCc3ncc(C)c(OC)c3C)[nH]c2c1	63.8% [at 42.5 µM]
Cc1ccccc1N=O	3.46%
NNc1nnc(NN)c2ccccc12	98.8% [at 42.5 µM]
COc1ccc(-c2cc(=O)c3c(O)cc(O[C@@H]4O[C@H](CO[C@@H]5O[C@@H](C)[C@H](O)[C@@H](O)[C@H]5O)[C@@H](O)[C@H](O)[C@H]4O)cc3o2)cc1O	24.4% [at 42.5 µM]
CCCC/C=C/C=C\C=O	-0.486%
CC(S)C(=O)NCC(=O)O (stereo not given)	2.77% [at 42.5 µM]
CCCCCOC(=O)CCC	-19.3%
C[C@H](CCC(=O)O)[C@H]1CC[C@H]2[C@@H]3C(=O)C[C@@H]4CC(=O)CC[C@]4(C)[C@H]3CC(=O)[C@]12C	6.48% [at 42.5 µM]
NC(CO)C(=O)NNCc1ccc(O)c(O)c1O (stereo not given)	22% [at 42.5 µM]
